Measurements reported in PubChem BioAssay.
Values without a mark were called inactive. The rule behind the calls is not given here.

biological target: Pantothenate synthetase (Mycobacterium tuberculosis (strain ATCC 25618 / H37Rv)) (UniProt P9WIL5); assay: Coupled enzyme confirmation of inhibitors against recombinant Mtb PanC (AID 375); details: coupled enzyme assay; at 10 µM, stronger effect = higher value;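 note: 0% = full reaction with vehicle and 100% = no enzyme background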
Sequence (P9WIL5 whole entry, looked up): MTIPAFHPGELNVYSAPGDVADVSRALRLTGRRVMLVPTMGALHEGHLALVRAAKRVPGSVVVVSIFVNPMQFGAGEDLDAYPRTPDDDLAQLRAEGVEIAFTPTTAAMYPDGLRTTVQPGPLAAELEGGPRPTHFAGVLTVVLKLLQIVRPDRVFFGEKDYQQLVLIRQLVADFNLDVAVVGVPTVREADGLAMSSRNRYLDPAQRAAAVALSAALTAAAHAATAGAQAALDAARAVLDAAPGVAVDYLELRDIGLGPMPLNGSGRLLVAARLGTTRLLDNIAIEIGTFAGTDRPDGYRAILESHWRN

| SMILES | inhibition |
| --- | --- |
| CCOP(=O)(c1ccc(N(C)C)cc1)C(O)c1cc(OC)c(OC)c(OC)c1 (centres undefined) | 0% |
| CCn1c2ccccc2c2cc(NC(=O)Cc3ccc(S(=O)(=O)N4CCOCC4)s3)ccc21 | 0% |
| CCCCNC(=O)Cn1c(=O)n(C)c2ccccc21 | 0% |
| CCc1nnc(NC(=O)c2cccc(C(=O)Nc3nnc(CC)s3)n2)s1 | 0% |
| Cc1ccc(S(=O)(=O)N2CCN(S(C)(=O)=O)C2c2ccccc2)cc1 (centres undefined) | 0% |
| O=C(Cn1cnc2c(nnn2-c2ccc(F)cc2)c1=O)NCc1ccco1 | 0% |
| COc1ccccc1NC(=O)CSc1nnc(CC(=O)Nc2ccccc2)n1C | 6% |
| CCOC(=O)Cc1csc(/C(=N/O)C(N)=O)n1 | 3% |
| O=C(NCCN1C(=O)C2C3C=CC(C3)C2C1=O)N1CCOCC1 (centres undefined) | 0% |
| CCOC(=O)CN1C(=O)C(=O)c2cccc(C)c21 | 0% |
| CCOC(=O)c1cc2sc(C)cc2n1CC(=O)Nc1cccc(C)c1C | 0% |
| Cc1oc2c(CN3CCCC3)c(O)ccc2c(=O)c1-c1ccccc1 | 0% |
| O=C(NCCCN1CCN(CCCNC(=O)c2ccc(F)cc2)CC1)c1ccc(F)cc1 | 0% |
| O=C(CSc1nc(O)cc(=O)n1-c1ccccc1)N1CCCCC1 | 0% |
| O=C(NCc1cccs1)C1CCN(S(=O)(=O)c2cccs2)CC1 | 0% |
| CCOC(=O)C1CCCN(Cc2nc(N)nc(Nc3ccccc3)n2)C1 (centres undefined) | 10% |
| COc1ccc(-c2nnc3sc(C(C)N4C(=O)c5ccccc5C4=O)nn23)cc1 (centres undefined) | 0% |
| CCC(c1nnc(SCC(=O)Nc2ccc(C(=O)Nc3ccccc3OC)cc2)o1)N(C)C (centres undefined) | 0% |
| CCCOc1ccccc1C1CC(=O)Nc2cc3c(cc21)OCCO3 (centres undefined) | 2% |
| CC1=C(C)C(=O)C(CCCCC#CCCCC#CCO)=C(C)C1=O | 6% |
| CC(C)(C)n1nc2c(c1NC(=O)COc1ccc(Cl)cc1)CSC2 | 0% |
| O=C(c1ccco1)N1CCN(S(=O)(=O)c2ccc(Oc3ccccc3)cc2)CC1 | 0% |
| CCC1Oc2ccc(C)cc2N(CC(=O)N(Cc2cccnc2)Cc2ccc(C)o2)C1=O (centres undefined) | 4% |
| Cc1cc(-c2ccccc2)c2nncn2n1 | 3% |
